The source of these data is PubChem BioAssay AID893 (National Center for Advancing Translational Sciences (NCATS), 2007).

Several values for one entry are separate records, joined by “and”; a condition that tells them apart may be missing. Equal entries are not always repeated. Among all 75,000 compounds or so, about 5,700 (7.6%) were called active. About 7% were inconclusive and are not listed. The list comes from a sample in which actives are over-represented; it also holds similar structures and randomly drawn compounds. Where a call stands in place of a potency, no number is given. Unmarked numbers belong to inactive results. Calls come from the whole dose curve; as a rule, active = well fitted inhibition curve with a large enough effect; inconclusive = small, poorly fitted or top-dose-only effect; inactive = no such curve, though single readings can be large or run the other way.
Potency is the fitted concentration of half-maximal effect.

In this assay the target is 3-hydroxyacyl-CoA dehydrogenase type-2 (Homo sapiens) (UniProt Q99714). Briefly: qHTS Assay for Inhibitors of HSD17B4, hydroxysteroid (17-beta) dehydrogenase 4.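 Note: the protocol describes HADH2 (HSD17B10) and not the HSD17B4 of the title; nearly all actives have a fitted effect of over 70% in size.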 Particulars: recombinant HSD17B10, NADH fluorescence kinetic; series mostly up to 57.1 µM. The method, boiled down: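 20 nM HADH2, pH 9.0 Tris/Tween; cpd preinc 15 min RT; start w/ 1 mM NAD+ + 90 uM b-hydroxybutyryl-CoA; kinetic fluor ex360/em450 q30s x 4 min; delta last-first.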
(In qHTS, concentration-response curves come from the screen itself.)
As to `CS(=O)(=O)N1CCN(C(=O)c2cc3ccccc3oc2=O)CC1`, the Potency entry is “inactive”. Turning to `CCCc1nc2c3cnn(-c4cccc(Cl)c4)c3ncn2n1`, the Potency result is “inactive”. On the same count and under the same terms, to `O=C(Nc1ccccc1)Nc1ccccc1C(=O)NCc1ccco1` belongs “inactive”; to `CCOC(=O)c1cc(-c2ccc(Cl)s2)nc2c1c(C)nn2C`, 31.6 µM (active); to `CC1=C(/C=C/C(C)=C/C=C/C(C)=C/C=C/C=C(C)/C=C/C=C(C)/C=C/C2=C(C)CCCC2(C)C)C(C)(C)CCC1`, “inactive”. On to `COc1ccc(C)cc1-n1nnnc1SCC(=O)c1cc(C)n(Cc2ccco2)c1C`, for which the Potency result was “inactive”. Turning to `CCOc1ccccc1C(=O)NCc1ccco1`, the Potency was 25.1 µM (active). As for `CCCC[C@@H]1C[C@H]1C(NC(=O)c1ccc(-c2ccccc2)cc1)c1ccc(-c2ccccc2)cc1` (stereo not given in full), the Potency entry was “inactive”. On to `CCOC(=O)c1sc(NC(=O)CSc2ncccn2)c(C#N)c1C`, for which the Potency entry is “inactive”.

`COc1ccc(C(=O)N2CCC3(CCCN(C(c4ccccc4)c4ccccc4)C3)CC2)cc1`: the Potency entry was “inactive”.

`Cc1cc(Cl)c(S(=O)(=O)NCC2CCCO2)cc1OCC(N)=O` (stereo not given): the Potency result is “inactive”. Regarding `COCCCNC(=O)c1c(F)c(F)c(F)c(F)c1F`, the Potency result was “inactive”.

With `O=C(COC(=O)CCC(=O)c1cccs1)NCc1ccco1`, the Potency was 25.1 µM (active). On to `Cc1ccc(S(=O)(=O)C(C#N)c2nc3ccccc3nc2N2CCCC2)cc1C` (stereo not given), for which the Potency was 31.6 µM (active). Still for that read-out and setting: to `COC(=O)c1cn(C)c2ccc(S(=O)(=O)N3CC(C)CC(C)C3)cc2c1=O` (stereo not given) belongs “inactive”. In the case of `CCOc1ccc2nc(NCCNS(=O)(=O)c3ccccc3)c(C#N)cc2c1`, the Potency is 25.1 µM (active). With `Cc1oc2nc(SCC(=O)NCc3cccnc3)nc(N)c2c1C`, the Potency result is “inactive”.

Turning to `CC(C)C(N)C(=O)OCCOCn1cnc2c(=O)[nH]c(N)nc21` (stereo not given), the Potency result was “inactive”. As for `CCCOC(=O)c1[nH]c2c(c1C)C(=O)CC(c1cc(OC)c(OC)c(OC)c1)C2` (stereo not given), the Potency result is “inactive”. On the same count and under the same terms, to `Cc1cc(C)c2nc(N3CCCC3)c(C#N)cc2c1` belongs 31.6 µM (active). Turning to `COc1ccc(Cl)cc1S(=O)(=O)N1CCN(CC(=O)C(C)(C)C)CC1`, the Potency result was “inactive”. As for `NS(=O)(=O)c1ccc(CCNC(=O)Nc2ccc(Cl)cc2)cc1`, the Potency entry was “inactive”.

`CN1CCc2c(sc3c2c(NCc2ccco2)nc2nnnn23)C1`: the Potency is 31.6 µM (active). The same measure, in the same setting: in the case of `CN1C(=O)c2ccccc2C(C(=O)NCCCN2CCCC2)C1c1c[nH]c2ccccc12` (stereo not given) it was “inactive”; in that of `c1cncc(-c2nc(N3CCNCC3)c3ccccc3n2)c1`, “inactive”. `COc1cc(-c2nn3c(-c4cccc(C)c4)nnc3s2)cc(OC)c1OC`: the Potency result was “inactive”. The same measure, in the same setting: in the case of `Cc1cc(C)nc(N2C(=O)CC(Cc3ccccc3)C2=O)n1` (stereo not given) it was “inactive”; in that of `c1ccc(-n2ncc(-c3nn[nH]n3)n2)cc1`, 31.6 µM (active).

With `CCOC(=O)CC1=CC(=O)Nc2ccccc2N1`, the Potency result was “inactive”.

`CCOC(=O)NCc1ccc2c(c1)OCO2`: the Potency result is “inactive”. On to `CC1O[C@@H](Oc2c(-c3ccc(O)c(O)c3)oc3cc(O)cc(O)c3c2=O)C(O)C(O)C1O` (stereo not given in full), for which the Potency result is “inactive”. For the molecule `Cc1cc(C)c2c(n1)nn1c(N3CCN(c4cccc(Cl)c4)CC3)cc(C)nc21`, the Potency is 3.16 µM (active). `CC(C)c1ccc2c([Si](C)(C)C)c3c(nc2c1)-c1cccc(=O)n1C3`: the Potency entry was “inactive”.

As for `COc1ccc(C(=O)Nc2ccc3c(c2)OCO3)cc1OC`, the Potency entry is “inactive”. For `Nc1nonc1-c1nc2ccccc2n1CCC(=O)O`, the Potency result was “inactive”. Consider `CC(C)[C@H]1CC[C@@H](C)C[C@H]1O`, for which the Potency entry is “inactive”.

In the case of `Cc1cc(C)cc(C#CC2C=CC(Oc3ccc(C4CCCC4)cc3)C(CO)O2)c1` (stereo not given), the activity change, negative = inhibition was 4.3% [at 11.4 µM].

In the case of `O=C(O)CCC(=O)N(Cc1cccs1)Cc1cccs1`, the Potency result was “inactive”. Regarding `COc1ccc(-n2c(C)nc3c(cnn3-c3ccccc3)c2=O)cc1`, the Potency result is “inactive”. Turning to `Cc1cccc2cc(CN(Cc3ccc4c(c3)OCO4)Cc3nnnn3C3CCCC3)c(=O)[nH]c12`, the Potency entry is “inactive”.

Turning to `CN(Cc1ccccc1)c1nc2c(c(=O)[nH]c(=O)n2C)n1CCSc1nc2ccccc2[nH]1`, the Potency result was “inactive”. For the molecule `CCCCC/C=C/C=C/C=O`, the Potency entry is “inactive”. On the same count and under the same terms, to `Cn1c(C(=O)N2CCC(C(N)=O)CC2)cc2c(=O)n(C)c3ccccc3c21` belongs “inactive”; to `COc1ccc2nc(NC3=NCN(CC4CCCO4)CN3)nc(C)c2c1` (stereo not given), 31.6 µM (active). In the case of `CC(C)=CCC/C(C)=C/CC/C(C)=C/CC/C(C)=C/CO`, the Potency entry is “inactive”. For the molecule `Nc1nc2nc(Cl)[nH]c2c(=O)[nH]1`, the Potency result is “inactive”. For the molecule `CC(=O)N1[C@H](C)C=C[C@]1(Cc1ccccc1)C(=O)NCc1ccccn1`, the Potency entry is “inactive”. `CCC(=O)c1ccc(OCC(O)CN2C(=O)NC(C)(C)C2=O)cc1` (stereo not given): the Potency entry was “inactive”. For `Cc1cc(NC(=O)c2cc(-c3cccs3)on2)nn1Cc1ccc(Cl)cc1`, the Potency result is “inactive”. Regarding `CCCN1[C@H](C(=O)OC)C[C@@]2(O)[C@@H](O)[C@@H](O)[C@@H](O)C[C@@H]12`, the Potency entry is “inactive”.

`Cc1onc(-c2ccccc2Cl)c1C(=O)NCCn1ccc2ccccc21`: the Potency result is “inactive”. `CNc1ncnc2ccc(-c3cccc(NS(C)(=O)=O)c3)cc12`: the Potency result is “inactive”. Consider `COCC(C)N=CC1=C(O)CC(C)(C)CC1=O` (stereo not given), for which the Potency entry is “inactive”. Take `COc1ccc(CN(C(=O)c2cccs2)c2nccs2)cc1OC`: the Potency result is “inactive”.

Turning to `CCN1CCCC1CNc1ncnc2c1[nH]c1ccc(F)cc12` (stereo not given), the Potency is 31.6 µM (active).

For the molecule `O=C(Nc1ccncc1)c1c(F)cccc1F`, the Potency entry is “inactive”. With `Cc1nc(NC(=O)C23CCC(C)(C(=O)O2)C3(C)C)sc1C` (stereo not given), the Potency result is “inactive”. As to `O=c1ccn(Cc2ccccc2Cl)cc1`, the Potency entry was “inactive”. Consider `COCCn1c(=O)c(-c2ccccc2)nc2cnc(N3CCOCC3)nc21`, for which the Potency was 20 µM (active).

In the case of `COc1ccc(C(=O)NC(=O)CSc2nnc(-c3ccco3)n2-c2ccccc2)cc1`, the Potency entry is “inactive”.

For the molecule `CC(=O)c1cccc(NC(=O)c2ccncc2)c1`, the Potency entry was “inactive”. Consider `COc1ccc(/C=C/NC(=O)Cc2ccc(OC)c(OC)c2)cc1`, for which the activity change, negative = inhibition was -1.94% [at 11.4 µM] and 1.41% [at 11.4 µM]. Turning to `CC(C)(C)OC(=O)c1c(N)n(CCCN2CCCC2=O)c2nc3ccccc3nc12`, the Potency is 25.1 µM (active). As to `CCOC(=O)C1CCCN(C(=O)c2ccc(CS(=O)(=O)c3ccc(Br)cc3)o2)C1` (stereo not given), the Potency entry was “inactive”.

Turning to `COc1cc2[nH]c(=O)n(CCC(=O)NC3CCN(Cc4ccccc4)CC3)c(=O)c2cc1OC`, the Potency entry is “inactive”.
